Results on 27 compounds are retold here after PubChem BioAssay AID624330 (Southern Research Specialized Biocontainment Screening …, 2012).

About 2,100 (0.62%) of roughly 340,000 compounds were called active.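 Rule for the calls: active = first-screen hits whose inhibition reached a set limit at any dose in the follow-up dose series; inconclusive = inhibition above the set first-screen limit but never retested; inactive = the rest.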 The list is a sample of the results. Potency and affinity values are given separately.

The target in this test is Rac GTPase-activating protein 1 (Homo sapiens) (UniProt Q9H0H5). Kind of test: MgcRacGAP GTPase-activating activity inhibitors, confirmation, biochemical, ADP Hunter fluorescence, primary and confirmatory (AID 624330).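 Note: fluorescence reports GDP produced by GAP-driven GTP hydrolysis.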 As to conditions: MgcRacGAP-stimulated Rac1 GTP hydrolysis, at 30 µM, hits give high values, GST-tagged Rac1 F28L mutant substrate.
Rac GTPase-activating protein 1 (Homo sapiens), sequence (Q9H0H5 whole entry, looked up): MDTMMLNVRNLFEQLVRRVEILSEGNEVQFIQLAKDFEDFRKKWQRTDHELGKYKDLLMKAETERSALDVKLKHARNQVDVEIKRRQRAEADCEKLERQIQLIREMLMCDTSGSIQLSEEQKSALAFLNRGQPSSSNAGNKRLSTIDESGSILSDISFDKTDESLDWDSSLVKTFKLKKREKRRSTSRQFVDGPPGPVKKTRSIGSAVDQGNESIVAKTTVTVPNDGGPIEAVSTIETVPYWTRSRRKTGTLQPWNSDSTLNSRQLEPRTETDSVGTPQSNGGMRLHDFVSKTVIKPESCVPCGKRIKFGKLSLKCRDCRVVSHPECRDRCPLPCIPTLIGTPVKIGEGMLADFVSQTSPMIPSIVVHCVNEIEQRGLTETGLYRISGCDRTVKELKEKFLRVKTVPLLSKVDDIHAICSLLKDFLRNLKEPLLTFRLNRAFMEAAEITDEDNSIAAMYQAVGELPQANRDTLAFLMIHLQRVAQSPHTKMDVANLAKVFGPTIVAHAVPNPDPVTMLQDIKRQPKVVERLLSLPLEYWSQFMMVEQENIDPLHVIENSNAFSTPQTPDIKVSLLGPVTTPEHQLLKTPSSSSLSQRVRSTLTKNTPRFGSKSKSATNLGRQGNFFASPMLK
Broadly, the inhibition is the relative decrease from the control value, in per cent. As to `CC(C)Nc1nc(NC2CCCC2)nc(N2CCOCC2)n1`, the inhibition is -6.17% (inactive).
On to `Cc1cccc(NS(=O)(=O)c2cccc(C(=O)N3CCCCCCC3)c2)c1`, for which the inhibition was 7.59% (inactive).
On to `CCOC(=O)C1=C(C)NC(C)=C(C(=O)OCC)C1C(=O)O`, for which the inhibition was -2.63% (inactive).
For the compound `O=c1[nH]c2ccccc2nc1/C=C/c1ccc(F)cc1`, the inhibition was 2.77% (inactive).
The figure for `C(=C\c1ccc2ccccc2n1)/c1ccccc1` is -0.19% (inactive); for `CN(C)c1ccc(/C=C/c2ccc3ccccc3n2)cc1` it is 10.9% (inactive); for `Oc1ccc(/C=C/c2ccnc3ccccc23)cc1` it is 20.5% (inactive).
On to `O=C(Nc1cccc(S(=O)(=O)NC2=NCCCCC2)c1)c1cc(-c2ccc(Cl)cc2)nc2ccccc12`, for which the inhibition is 9.39% (inactive).
Turning to `Cc1ccc(-c2nnc(SCC(=O)Nc3nc4c(s3)CCCC4)n2C)cc1`, the inhibition is 10.7% (inactive).
For `COc1ccc(O)c(/C=N/NC(=O)CCC(=O)Nc2ccc(C)cc2)c1` the value was 5.47% (inactive).
The figure for `COc1ccc(O)c(/C=N/NC(=O)CCC(=O)Nc2cccc(C)c2)c1` is 6.29% (inactive); for `Cc1cccc(NC(=O)CCC(=O)N/N=C/c2cc([N+](=O)[O-])ccc2O)c1` it is 5.13% (inactive); for `Cc1ccc(NC(=O)CCC(=O)N/N=C/c2ccccc2O)cc1` it is -6.53% (inactive).
For `COc1ccc(N2CCN(C(=O)COC(=O)Cc3ccc(F)cc3)CC2)cc1` the value was 17.9% (inactive); for `C[C@@H]1CN([C@H](C)CO)C(=O)CCCn2nncc2CO[C@H]1CN(C)Cc1ccc(O)cc1`, 7.18% (inactive).
On to `O=C(c1cc(-c2ccco2)on1)N1CCOCC1`, for which the inhibition was 2.62% (inactive).
For `Cn1c(SCC(=O)N2CCOCC2)nnc1-c1ccco1` the value was -0.83% (inactive).
As for `Cc1cccc(N2C(=O)C(O)=C(C(=O)c3cccs3)C2c2ccc(F)cc2)n1` (configuration not stated), the inhibition is 11.6% (inactive).
Take `O=C(CC(=O)c1ccccc1)Nc1cc(C(F)(F)F)ccc1Cl`: the inhibition was -0.8% (inactive).
The figure for `CC1CCN(CC(=O)Nc2cc(C(F)(F)F)ccc2Cl)CC1` is 6.71% (inactive); for `COc1ccc(OC)c(NC(=O)CC2(CC(=O)O)CCCC2)c1` it is 5.41% (inactive).
The figure for `O=C(Nc1cccc(-n2cnnn2)c1)c1cc2ccccc2o1` is 0.98% (inactive); for `CC(=O)Nc1cccc(-c2csc(NCc3ccco3)n2)c1` it is 15.4% (inactive); for `CC(=O)Nc1ccc(-c2csc(NCc3ccccc3)n2)cc1` it is 8.92% (inactive).
Take `N/C(=N\OC(=O)c1ccco1)c1cccc([N+](=O)[O-])c1`: the inhibition is 6.07% (inactive).
`CCn1cc(Cl)c(C(=O)Nc2nccs2)n1`: the inhibition is 1.45% (inactive).
The figure for `C=C(C)CSc1nnc(-c2ccc(OC)cc2)n1N` is 5.76% (inactive).
